Some test systems named below: EKVX NSCLC; SN12C renal; UO-31 renal; ACHN renal; CAKI-1 renal; A498 renal; CCRF-CEM leukemia; MOLT-4 leukemia; SR leukemia; RPMI-8226 leukemia; OVCAR-8 ovarian; OVCAR-5 ovarian; OVCAR-4 ovarian; IGROV1 ovarian; OVCAR-3 ovarian; HS 578T breast; NCI/ADR-RES ovarian; T-47D breast; SK-OV-3 ovarian.
Assay in all cases: NCI-60 one-dose screen, 48 h (100 = growth as untreated, 0 = no growth, -100 = all killed)
Common to all, as to conditions: 10 µM unless noted

SMILES strings stand for the structures. This is part of a sample that, as a whole, favours compounds with a hit. Of some 83,000 tested, about 20% had one in any assay.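 Growth was measured after 48 h exposure to one concentration of compound in 96-well plates. Values under 10 count as active.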 Values without a mark were called inactive. Calls of active or inactive are those of the source.

Take `N/C(=N\c1nc2c(Cl)cc(Cl)cc2s1)C(Cl)(Cl)Cl`: the growth in the assay on EKVX NSCLC was 13.4%; with SN12C renal it was 77.9%; with UO-31 renal it was 45.8%; with ACHN renal, -32% (active); in the assay with CAKI-1 renal it was 5.87% (active); in the assay on A498 renal, -44.4% (active). Moreover, the growth with CCRF-CEM leukemia is 83.7%; in the assay on MOLT-4 leukemia, 82.8%; in the assay with SR leukemia, 85.1%; in the assay on RPMI-8226 leukemia, 15.4%; in the assay with OVCAR-8 ovarian, 68.3%; in the assay with OVCAR-5 ovarian it was 69.5%. The growth in the assay on OVCAR-4 ovarian is 67.9%; with IGROV1 ovarian, 57.8%; in the assay on OVCAR-3 ovarian, -9.72% (active); in the assay on HS 578T breast, 22.1%; in the assay on NCI/ADR-RES ovarian, 68.3%; in the assay on T-47D breast, 32.3%.
With `[Cl][Ru].c1ccc(-c2cccc(-c3ccccn3)n2)nc1.c1ccc(-c2ccnc3c2ccc2c(-c4ccccc4)ccnc23)cc1`, the growth is 62.7% in the assay with EKVX NSCLC; 20.1% in the assay with SN12C renal; 79.6% with UO-31 renal; 96.7% in the assay with ACHN renal; 80.3% in the assay on CAKI-1 renal; 54.9% in the assay on A498 renal. Moreover, the growth with CCRF-CEM leukemia was 38%; in the assay with MOLT-4 leukemia, 41.4%; in the assay on SR leukemia, 11%; in the assay on RPMI-8226 leukemia, -10.5% (active); with OVCAR-8 ovarian it was 68.2%; in the assay with OVCAR-5 ovarian, 68.1%. Also, the growth is 47.3% with OVCAR-4 ovarian; 21.4% in the assay with IGROV1 ovarian; 13.8% in the assay with OVCAR-3 ovarian; 13.4% in the assay on HS 578T breast; 71.5% in the assay with NCI/ADR-RES ovarian; 14.2% with T-47D breast.
In the case of `CCC/C=C/C=C/C(=O)N[C@@H](Cc1cc(F)cc(F)c1)C(=O)N[C@@H]1C(=O)N2CCC[C@H]2C(=O)N2CCCC[C@H]2C(=O)N[C@@H](C)C(=O)N2C[C@H](C)C[C@H]2C(=O)O[C@H]1C`, the growth in the assay on EKVX NSCLC was 32.1%; in the assay with SN12C renal it was 20.3%; with UO-31 renal, 29.7%; in the assay on ACHN renal, 23.1%; with CAKI-1 renal, 11.5%; in the assay on A498 renal it was 3.26% (active). In addition, the growth in the assay on CCRF-CEM leukemia was 28.9%; in the assay with MOLT-4 leukemia, 34.7%; in the assay with SR leukemia it was 27.1%; in the assay on RPMI-8226 leukemia, -0.71% (active); with OVCAR-8 ovarian it was 18.4%; in the assay on OVCAR-5 ovarian, 24.6%. For the same molecule, the growth in the assay on OVCAR-4 ovarian was 22.3%; in the assay on SK-OV-3 ovarian, 30%; in the assay with IGROV1 ovarian, 40.8%; with OVCAR-3 ovarian, 19.1%; with HS 578T breast, 31%; in the assay on NCI/ADR-RES ovarian, 20.8%. The growth with T-47D breast was 15.9%.
`C[C@@H](Nc1c(C#N)cnc2ccc(-c3cnc(N)nc3)cc12)c1ccccc1`: the growth was 4.11% (active) with EKVX NSCLC; 11.8% with SN12C renal; 4.65% (active) in the assay with UO-31 renal; 6.57% (active) with ACHN renal; 1.83% (active) in the assay on CAKI-1 renal; -37.8% (active) with A498 renal. Moreover, the growth was 14% in the assay on CCRF-CEM leukemia; 0.24% (active) in the assay on MOLT-4 leukemia; 7.92% (active) with SR leukemia; -26.9% (active) in the assay on RPMI-8226 leukemia; 17.1% with OVCAR-8 ovarian; 20.9% in the assay on OVCAR-5 ovarian. Besides, the growth with OVCAR-4 ovarian was 4.34% (active); in the assay on SK-OV-3 ovarian, -2.04% (active); with IGROV1 ovarian, -32.6% (active); with OVCAR-3 ovarian it was 9.52% (active); with HS 578T breast it was -13.6% (active); in the assay on T-47D breast, 3.05% (active).
As for `Nc1ncc(-c2ccc3ncnc(N4CCc5cc(F)c(Cl)cc54)c3c2)cc1CO`, the growth was -15.8% (active) in the assay on EKVX NSCLC; 14.7% with SN12C renal; 6.11% (active) in the assay with UO-31 renal; 5.95% (active) in the assay with ACHN renal; 2.97% (active) in the assay on CAKI-1 renal; -64% (active) in the assay on A498 renal. The growth in the assay on CCRF-CEM leukemia was 6.14% (active); in the assay on MOLT-4 leukemia, -14.6% (active); with SR leukemia, -6.6% (active); in the assay on RPMI-8226 leukemia, -25.4% (active); in the assay with OVCAR-8 ovarian it was 12.5%; in the assay with OVCAR-5 ovarian, 19.9%. Further, the growth in the assay on OVCAR-4 ovarian is 8.51% (active); in the assay with SK-OV-3 ovarian, -18.4% (active); in the assay on IGROV1 ovarian it was -54.7% (active); with OVCAR-3 ovarian, -19.8% (active); in the assay with HS 578T breast, -18% (active); in the assay with NCI/ADR-RES ovarian, 9.17% (active). Moreover, the growth in the assay on T-47D breast was 0.798% (active).
`N/C(=N\c1nc2c(Br)cccc2s1)C(Br)Br`: the growth was 16.4% with EKVX NSCLC; 18% in the assay with SN12C renal; 4.29% (active) in the assay with UO-31 renal; -40.4% (active) in the assay on ACHN renal; -19.6% (active) in the assay on CAKI-1 renal; 0.53% (active) with A498 renal. In addition, the growth in the assay with CCRF-CEM leukemia is -1.73% (active); with MOLT-4 leukemia, -2.89% (active); in the assay on SR leukemia, -24% (active); in the assay with RPMI-8226 leukemia it was -16.5% (active); with OVCAR-8 ovarian, -18% (active); in the assay on OVCAR-5 ovarian, 8.49% (active). The growth with OVCAR-4 ovarian is 43.2%; in the assay with SK-OV-3 ovarian, 53%; with IGROV1 ovarian it was -67.6% (active); with OVCAR-3 ovarian, -27.4% (active); with HS 578T breast it was 6.83% (active); in the assay with NCI/ADR-RES ovarian, 6.58% (active). In addition, the growth with T-47D breast is 33.1%.
As to `CN(C)c1ccc(/C=c2\sc3nc4ccccc4n3c2=O)cc1`, the growth with EKVX NSCLC is 87%; in the assay with SN12C renal it was 99.2%; in the assay on UO-31 renal it was 92.2%; in the assay with ACHN renal it was 98%; with CAKI-1 renal, 93.3%; with A498 renal, 85.1%. Moreover, the growth was 13.8% in the assay with CCRF-CEM leukemia; 103% in the assay with MOLT-4 leukemia; 99.7% in the assay on SR leukemia; 104% in the assay with RPMI-8226 leukemia; 106% with OVCAR-8 ovarian; 102% in the assay on OVCAR-5 ovarian. The growth is 107% with OVCAR-4 ovarian; 124% in the assay with SK-OV-3 ovarian; 77.2% in the assay with IGROV1 ovarian; 124% in the assay on OVCAR-3 ovarian; 101% in the assay on HS 578T breast; 107% in the assay on NCI/ADR-RES ovarian. Besides, the growth in the assay on T-47D breast was 83.8%.
Consider `OC1CCN(CCCOc2c3ccccc3nc3c2oc2ccc(Cl)cc23)CC1`, for which the growth in the assay on EKVX NSCLC was 14.8%; in the assay on SN12C renal it was 18.8%; in the assay on UO-31 renal, 12.8%; with ACHN renal, 5.57% (active); in the assay with CAKI-1 renal, 12.8%; in the assay on A498 renal, -8.33% (active). Further, the growth in the assay on CCRF-CEM leukemia was 19.2%; with MOLT-4 leukemia it was 9.39% (active); in the assay with SR leukemia, 8.25% (active); in the assay with RPMI-8226 leukemia, -3.88% (active); in the assay with OVCAR-5 ovarian, 21.2%; in the assay with OVCAR-4 ovarian, 19.1%. In addition, the growth in the assay with SK-OV-3 ovarian was 45.6%; in the assay on IGROV1 ovarian it was 1.4% (active); with OVCAR-3 ovarian it was 27.7%; in the assay on HS 578T breast it was 32%; in the assay on NCI/ADR-RES ovarian it was 21.5%; in the assay on T-47D breast, 35.9%.

(Values after PubChem BioAssay (NCI).)
